Bioassay records as filed in PubChem.
Compounds with a hit are over-represented: about 6.3% of the library has one in this group of screens.
RORg inh – qHTS for inhibitors of ROR gamma transcriptional activity; actives 5.4% (n = 310,000); Drosophila S2 Gal4-RORgamma UAS-luciferase reporter, 20 h; Nuclear receptor ROR-gamma (Mus musculus), P51450; AID 2551, 2010; Potency, µM (titrated, usually from 53.6 µM), inactives show at the highest dose activity change, negative = inhibition, actives largely listed as inhibitors; also: % is scaled to controls: 0 for no effect and ±100 for the full control effect; nearly all actives have a fitted effect of over 60% in size
Target sequence (P51450 whole entry, looked up, the tested form may be a part): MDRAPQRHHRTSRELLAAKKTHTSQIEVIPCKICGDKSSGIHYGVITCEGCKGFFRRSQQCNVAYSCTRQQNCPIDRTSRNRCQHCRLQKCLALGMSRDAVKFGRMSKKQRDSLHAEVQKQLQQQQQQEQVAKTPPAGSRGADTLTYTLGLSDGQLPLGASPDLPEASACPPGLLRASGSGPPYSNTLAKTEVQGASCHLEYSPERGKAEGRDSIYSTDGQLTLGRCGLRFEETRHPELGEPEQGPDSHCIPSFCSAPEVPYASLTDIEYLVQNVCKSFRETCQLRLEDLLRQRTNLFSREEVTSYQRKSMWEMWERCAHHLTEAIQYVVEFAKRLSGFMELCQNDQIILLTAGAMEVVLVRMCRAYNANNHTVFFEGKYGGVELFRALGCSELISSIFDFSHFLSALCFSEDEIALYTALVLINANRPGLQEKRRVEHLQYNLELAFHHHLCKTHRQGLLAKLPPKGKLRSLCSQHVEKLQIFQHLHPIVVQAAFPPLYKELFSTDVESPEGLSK
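Stably transfected Drosophila Schneider cells are the test system, with ROR gamma fused to Gal4 and luciferase under UAS control; luminescence is read after 20 hr of 700 uM copper sulfate induction at ambient temperature.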
HepG2 tox – qHTS for Inhibitors of TGF-b: Cytotox Counterscreen; Potency, µM (titrated, usually from 46.1 µM), for inactives: at the highest dose activity change, negative = cytotoxicity, hits mostly cytotoxic; AID 588856, 2011; actives 0.76% (n = 410,000); HepG2 CAGA-GFP viability, ATP luminescence, 18 h
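HepG2 CAGA-GFP cells (1000/well, DMEM with 1% FBS) received compound, then TGF-beta at 500 pg/mL final, and were incubated 18 hours at 37 degrees C. Viability was read by CellTiter-Glo luminescence. Media-only wells were set as complete cell-killing and DMSO as no toxicity.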
S2 tox – Viability Counterscreen for Primary qHTS for Inhibitors of ATXN expression | Potency, µM (doses to about 56.7 µM), most hits filed as cytotoxic | S2 cells (HEK-293 line with an ATXN2-luciferase reporter) viability, CellTiter-Fluor protease fluorescence, 24 h | AID 651635, 2014 | actives 0.49% (n = 400,000); also: nearly all actives have a fitted effect of over 40% in size
TGFb inhibitor – qHTS for Inhibitors of TGF-b | HepG2 CAGA-GFP TGF-b/SMAD3 reporter, GFP fluorescence, 18 h; TGF-beta stimulated, 500 pg/mL final | Potency, µM (highest dose often 46.1 µM), without a hit: top-dose activity, negative = inhibition, most hits filed as inhibitors | actives 1.2% (n = 410,000) | AID 588855, 2011; also: % is scaled to controls: 0 for no effect and ±100 for the full control effect; nearly all actives have a fitted effect of over 65% in size
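HEPG2 CAGA-GFP reporter cells (1000/well, DMEM with 1% FBS) received compounds, then recombinant TGF-beta at 500 pg/mL final for 18 hours at 37 degrees C. Per-cell GFP summed per well was normalised to unstimulated and stimulated DMSO controls before curve fitting.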
VP16 counter – VP16 counterscreen qHTS for inhibitors of ROR gamma transcriptional activity. actives 3.5% (n = 310,000). Potency, µM (series often up to 53.6 µM), inactives show top-dose activity, negative = inhibition, usual class: inhibitors. AID 2546, 2010. Drosophila S2 Gal4-VP16 UAS-luciferase, luminescence, 20 h;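 also: Gal4-VP16 expression switched on by copper sulfate through the metallothionein promoter; % is scaled to controls: 0 for no effect and ±100 for the full control effect; nearly all actives have a fitted effect of over 50% in size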
ATXN2 expr inh – Primary qHTS for Inhibitors of ATXN expression | HEK-293 ATXN2-luciferase reporter, luminescence, 24 h | Potency, µM (titrated, usually from 57 µM), for inactives: at the highest dose activity change, negative = inhibition, most hits filed as inhibitors | actives 0.72% (n = 360,000) | AID 1745845, 2022; also: % is scaled to controls: 0 for no effect and ±100 for the full control effect; nearly all actives have a fitted effect of over 55% in size
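ATXN2-luciferase reporter cells (luciferase flanked by upstream and downstream ATXN2 gene portions) were treated 24 h at 37 °C with compounds at up to 57 uM. SteadyGlo luminescence gave expression; GF-AFC fluorescence gave viability.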
* hit, by the source's call; i = inactive; ? = inconclusive; . = not tested or not shown; [ ] = remark or other dose. Calls follow the shape of the dose curve; as a rule, active = well fitted curve in the direction sought with a large enough effect; inconclusive = small, poorly fitted or top-dose-only effect, or another doubt; inactive = no such curve, though single readings can be large; an effect the other way counts as inactive or inconclusive. Potency is read from the fitted curve at half-maximal effect.

SMILES	RORg inh	HepG2 tox	S2 tox	TGFb inhibitor	VP16 counter	ATXN2 expr inh
C=CC1=C(C(=O)O)N2C(=O)[C@@H](NC(=O)C(=NO)c3csc(N)n3)[C@H]2SC1	.	.	.	.	.	6%
CCOc1ccc(C2NC(=O)C(C#N)=C(S)N2c2ccc(C)cc2)cc1OC (configuration not stated)	14µM*	-22%	i	-24%	?	5%
Cc1cc(Br)cn2c(Cc3ccccc3)c(-c3ccco3)nc12	.	-2%	?	-29%	.	14%
COc1ccccc1NC(=S)NCCc1ccc(OC)c(OC)c1	?	-16%	i	-2%	-13%	-10%
S=c1nc2c(n[nH]1)c1ccccc1n2CCc1ccccc1	2.2µM*	-25%	i	6%	1.4µM*	20%
COc1cc(C(=O)N/N=C(\C)Cn2nc([N+](=O)[O-])cc2C)ccc1O	?	-3%	i	33%	-15%	-7%
Cc1cc(/C=N/NC(=O)c2ccc(O)cc2)c(C)n1C1CC1	13µM*	-3%	i	1%	?	-8%
CN(C)C(CNC(=O)c1cc(S(=O)(=O)N2CCOCC2)ccc1Cl)c1cccs1 (configuration not stated)	.	-7%	i	-10%	.	48%
CCCCN(C)C(=O)CSc1c2c(nc3ccc(Cl)cc13)CCCC2	.	-31%	.	?	.	.
CC(C)N1CCN(Cc2ccc(OCc3ccccc3)cc2)CC1CCO (configuration not stated)	1%	2µM*	i	-24%	-2%	.
Cc1cccc(-n2nnc(-c3nc(-c4cccs4)no3)c2N)c1C	.	-3%	i	-24%	.	86%
CN1CCN(C(=S)Nc2ccc(Cl)cc2Cl)CC1	-24%	8%	i	13%	14%	-1%
CCNC(=S)NNC(=O)c1ccccn1	8.9µM*	-46%	i	-12%	?	-30%
NC1=C(Cl)C(=O)c2ccc(S(N)(=O)=O)cc2C1=O	.	0.56µM*	3.5µM*	?	.	3.5µM*
CCC(C(=O)Nc1ccncc1)c1ccccc1 (configuration not stated)	?	-25%	i	-32%	13µM*	29%
COc1ccc(-c2nc(S(=O)(=O)c3ccc(C)cc3)c(NCc3ccccc3)o2)cc1	.	-18%	i	0%	.	0%
COc1ccc(F)c(CN2CCC3(CCC(CNC(=O)c4cc(C)nn4C)O3)CC2)c1 (configuration not stated)	.	.	i	.	.	.
Cn1nc(C(=O)Nc2nc3ccccc3[nH]2)c2ccccc2c1=O	?	1%	i	14%	?	28%
COc1ccccc1Cc1c(-c2ccc(F)cc2)nc2cc(C)c(Br)c(C)n12	.	.	i	.	.	55%
COc1ccccc1C(=O)NC(=S)Nc1cccnc1Cl	10µM*	-21%	i	0%	?	-46%
CC/C(O)=C(\C#N)c1nnc2n1CCCCC2	13µM*	6%	i	16%	?	8%
COc1ccc(Oc2ncc3nc(C)c(=O)n(Cc4ccc(F)cc4)c3n2)cc1	?	.	.	.	3%	.
C=C[C@]1(C)C[C@@H](OC(=O)CO)[C@]2(C)[C@H](C)CC[C@]3(CCC(=O)[C@H]32)[C@@H](C)[C@@H]1O	.	.	i	.	.	.
CC(C)=NO[C@@H](C)c1cn([C@H](CO)Cc2ccccc2)nn1	4%[10 µM]	.	.	.	-5%[10 µM]	.
CC1CCC(NC(=O)c2ccc3c(c2)OCO3)CC1 (configuration not stated)	10µM*	-10%	i	0%	?	?
SMILES	RORg inh	HepG2 tox	S2 tox	TGFb inhibitor	VP16 counter	ATXN2 expr inh
CC1=NN(c2ccccc2)C(=O)/C1=C/C=C/c1ccc(N(C)C)cc1	-12%	-2%	.	-3%	-12%	.
COc1cc(NCCCCCCN)c2ncccc2c1OC	.	-7%	?	0%	.	16µM*
Cc1ccc(CNc2ncnc3ccc(-c4ccoc4C)cc23)o1	.	-54%	i	16µM*	.	-28%
Cc1cccc2c1-c1sc(C(=O)Nc3nccs3)cc1CO2	4.5µM*	0%	.	-13%	5.6µM*	1%
Nc1cccc(-c2nc3ncccc3o2)c1	?	2%	i	-2%	-2%	34%
Oc1cccc2ccc(/C=C/c3ccccc3Cl)nc12	4µM*	-24%	i	?	4.5µM*	.
COc1cc(-c2nc3ccccn3c2NCC2CCCO2)ccc1O (configuration not stated)	14µM*	-11%	i	2%	22%	56%
Brc1ccccc1-c1nc2c3ccccc3ncn2n1	.	-16%	i	-6%	.	68%
C=CCNC(=S)N(C1CCCCC1)C1CCCCC1	10µM*	-42%	i	-15%	2%	-36%
COc1cc(C(=O)CCN2CCC(c3ccccc3)C2)cc(OC)c1OC (configuration not stated)	16µM*	-33%	i	?	?	10%
CCCCOc1ccccc1NC(=O)Cn1c(-c2nonc2N)nc2ccccc21	-24%	-20%	14µM*	?	-20%	?
COCc1ccc(CN2CCOc3ccc(C4=CCCCC4)cc3C2)o1	.	.	i	.	.	.
Cc1ccc(C(=O)NC(=S)NCc2ccccc2)cc1	10µM*	-13%	i	?	13µM*	.
Cc1ccc(-n2c(-c3ccccc3)n[nH]c2=S)cc1	3.2µM*	-33%	i	0%	5.6µM*	5%
